Among the data in PubChem BioAssay (Tox21) are Potency values, retold here.

Where “and” joins values, the source holds several entries; their conditions need not be identical. Equal values may be shown once. Inconclusive results are not listed. A call without a number means that no potency is given here. Calls of active or inactive are those of the source. Calls follow the shape of the dose curve; as a rule, active = well fitted cell-killing curve with a large enough effect in the repeat runs; inconclusive = weak or mixed curves, or effect the other way; inactive = flat fitted curve, though single readings scatter.
Potency is read from the fitted curve at half-maximal effect.

The nature of the experiment: Human pregnane X receptor (PXR) small molecule agonists, qHTS cell viability counter screen (AID 1346977). Also: nearly all actives have a fitted effect of over 50% in size. The note with it: PXR-Luc HepG2 viability, CellTiter-Fluor, 24 h; series mostly up to 92.4 µM. The text has this:
U.S. Tox21 Program National Center for Advancing Translational Sciences [NCATS] NIH Chemical Genomics Center [NCGC] U.S. Environmental Protection Agency [EPA] National Institutes of Environmental Health Sciences [NIEHS] National Toxicology Program [NTP] U.S. Food and Drug Administration [FDA] Tox21 Assay Overview: The human pregnane X receptor (hPXR) regulates the expression of several drug metabolizing enzymes and induction of these proteins is a major mechanism for developing drug resistance in cancer. One such key enzyme catalyzing the drug metabolism is cytochrome P450 3A4 (CYP3A4). Changes in CYP3A4 expression affect drug metabolism, thereby reducing the therapeutic efficacy and altering toxicological response to a drug and which finally causes adverse drug interaction. To screen Tox21 libraries for compounds that activate hPXR-mediated CYP3A4 gene expression, PXR-Luc HepG2 cells were used. Also cytotoxicity of the compounds was tested in parallel by measuring the cell viability using CellTiter-Fluor assay system in the same wells.
Tox21 Assay Protocol Summary: PXR-Luc HepG2 cells were dispensed at 2,000 per well in 5uL of assay medium containing 5% charcoal-stripped FBS into white solid bottom 1536-well plates (Corning Life Sciences, Corning, NY) using a Multidrop Combi (Thermo Scientific, Waltham, MA) dispenser. The assay plates were incubated at 37 C and 5% CO2 for 5hr, and then 23nL of compounds dissolved in DMSO and positive control were transferred using a Pintool station (Wako, San Diego, CA). The assay plates were incubated at 37C and 5% CO2 for 24hr. For cytotoxicity read, after 23hr incubation at 37C, 1uL CellTiter-Fluor reagent (Promega Corporation, Madison, WI) was added to each well of the assay plates using Flying Reagent Dispenser (FRD, Aurora Discovery, San Diego, CA). After 1hr incubation at 37C and 5% CO2, the fluorescence signal was quantified using a ViewLux plate reader (PerkinElmer, Shelton, CT).
A general note: Quantitative high-throughput screening tests each substance at several concentrations.
Consider `O=C(CCCN1CCC2(CC1)C(=O)NCN2c1ccccc1)c1ccc(F)cc1`, for which the Potency is 6.68 µM (active).
The figure for `Oc1cc(Cl)c(Cl)c(Cl)c1` is 51.7 µM (active); for `O=c1[nH]c2ccccc2n1CCCN1CCC(n2c(=O)[nH]c3cc(Cl)ccc32)CC1` it is 26.6 µM (active).
For the molecule `Cc1cc(N=Nc2ccccc2C)ccc1N`, the Potency is 4.47 µM (active) and 6.86 µM (active).
With `[Hg+2].[I-].[I-]`, the Potency was 48.6 µM (active).
Take `O=[N+]([O-])c1ccc(Oc2ccc(C(F)(F)F)cc2[N+](=O)[O-])cc1`: the Potency result was “inactive”.
Regarding `N#Cc1ccccc1N`, the Potency entry was “inactive”.
Regarding `CCSC(C)CC1CC(=O)C(/C(CC)=N/OC/C=C/Cl)=C(O)C1` (stereo not given), the Potency result was “inactive”.
In the case of `Oc1ccc2ccc3cccc4ccc1c2c34` it was “inactive”; in that of `Clc1ccc(-c2ccc(Cl)c(Cl)c2Cl)c(Cl)c1Cl`, “inactive”; in that of `CC(C)(COCC1CO1)COCC1CO1` (stereo not given), “inactive”.
Regarding `O=C1c2ccccc2C(=O)C1C(=O)C(c1ccccc1)c1ccc(Cl)cc1` (stereo not given), the Potency was 21.7 µM (active).
`O=c1[nH]c2ccccc2n1C1CCN(CCCC(c2ccc(F)cc2)c2ccc(F)cc2)CC1`: the Potency was 21.7 µM (active) and 26.6 µM (active).
The entry for `ClC(Cl)=C(c1ccc(Cl)cc1)c1ccc(Cl)cc1` is “inactive”; for `N#CNC#N` it is “inactive”; for `COc1ccc(OC)c(C=O)c1` it is “inactive”.
As for `CC1(C)CC/C(=C/c2ccc(Cl)cc2)C1(O)Cn1cncn1` (stereo not given), the Potency result is “inactive”.
Take `Cc1ccc(OP(=O)(Oc2ccccc2)Oc2ccccc2)cc1`: the Potency entry was “inactive”.
For `Cc1cccc(OP(=O)(Oc2cccc(C)c2)Oc2cccc(C)c2)c1`, the Potency result was “inactive”.
In the case of `CCCCCCCCCBr`, the Potency entry is “inactive”.
As for `CC(C)CC(C)N` (stereo not given), the Potency entry was “inactive”.
Take `C=CCOC(N)=O`: the Potency result was “inactive”.
The entry for `Cn1[nH]nnc1=S` is “inactive”; for `CC(=O)[O-].CC(=O)[O-].[Hg+2]` it is 6.11 µM (active).
Consider `CCCN(CCC)c1c([N+](=O)[O-])cc(S(N)(=O)=O)cc1[N+](=O)[O-]`, for which the Potency was 50.1 µM (active).
For `COP(=O)(CCC(=O)NCO)OC`, the Potency entry is “inactive”.
For the molecule `O=CC(Br)(Br)Br`, the Potency was 43.1 µM (active).
Regarding `FC(F)(F)c1cccc(C2=CCN(CCc3ccc4ccccc4c3)CC2)c1`, the Potency result was “inactive”.
Take `CC1(c2ccc(Oc3ccccc3)cc2)OC(=O)N(Nc2ccccc2)C1=O` (stereo not given): the Potency was 27.5 µM (active).
With `O=C(CBr)c1ccc(O)cc1`, the Potency result was “inactive”.
Regarding `N#Cc1c(-c2ccc(Cl)cc2)[nH]c(C(F)(F)F)c1Br`, the Potency is 0.77 µM (active).
In the case of `CCCCCCCCCCCCCCCC[n+]1ccccc1` it was 30.6 µM (active) [middle of 4 runs]; in that of `Cc1cc(C)c(C2=C(OC(=O)CC(C)(C)C)C3(CCCC3)OC2=O)c(C)c1`, “inactive”; in that of `CCOC(=O)CC(=O)CCl`, “inactive”.
Take `CC1(C)[C@H](C(=O)O[C@H](C#N)c2cccc(Oc3ccccc3)c2)[C@@H]1/C=C(\Cl)C(F)(F)F`: the Potency entry was “inactive”.
For the molecule `CCC(C)c1cc(C(C)(C)C)cc(-n2nc3ccccc3n2)c1O` (stereo not given), the Potency result is “inactive”.
On to `O=c1c(C2CC(c3ccc(-c4ccc(Br)cc4)cc3)Cc3ccccc32)c(O)sc2ccccc12` (stereo not given), for which the Potency is 18.8 µM (active).
For `COc1ccc(OC)c(CC(C)N)c1` (stereo not given), the Potency result was “inactive”.
As to `CC(=O)C(Cl)(Cl)Cl`, the Potency is 8.34 µM (active).
In the case of `CC[C@H](C)[C@H]1O[C@]2(C=C[C@@H]1C)C[C@@H]1C[C@@H](C/C=C(\C)[C@@H](O[C@H]3C[C@H](OC)[C@@H](O[C@H]4C[C@H](OC)[C@@H](O)[C@H](C)O4)[C@H](C)O3)[C@@H](C)/C=C/C=C3\CO[C@@H]4[C@H](O)C(C)=C[C@@H](C(=O)O1)[C@]34O)O2`, the Potency is 16.1 µM (active).
